# According to PubChem BioAssay AID743172 (National Center for Advancing Translational Sciences (NCATS), 2013):
# Inconclusive results are not listed. The source made the active and inactive calls. The call rests on the fitted dose curve; in most records, active means well fitted activation curve with a large enough effect; inconclusive means small, poorly fitted or top-dose-only effect; inactive means no such curve, though single readings can be large or run the other way.
# Experiment: Extended Characterization of HPGD Inhibitors: PGE2 Assay in LNCaP Cells
# Conditions: PGE2 HTRF level, 16 h
# From the text: The central role of HPGD is to inactivate prostaglandins such as prostaglandin E2 (PGE2) or prostaglandin D2 (PGD2). These prostaglandins are involved in a number of processes, including inflammation, differentiation, and cellular signaling, which makes HPGD an important target for pharmacological intervention. A number of prostaglandins of particular biological interest have been identified as substrates of HPGD. […] Over-production of PGE2 has been reported to promote tumor-associated neovascularization, cell proliferation, and tumor growth. […] In this orthogonal assay, we set out to measure if compounds were able to increase PGE2 production NIH Chemical Genomics Center [NCGC] NIH Molecular Libraries Probe Centers Network [MLPCN] MLPCN Grant: MH084681 Assay Submitter (PI): Structural Genomics Consortium
# A549 cells, LNCaP cells or media were dispensed in 384-well plates (ProxiPlate-384 Plus, PerkinElmer, Shelton, CT) at 5,000 cells/9.9 uL/well using a CappAero384 multichannel pipette (Odense, Denmark). Separately on the plate, 10 uL of PGE2 calibration standards at a starting assay concentration of 5,000 pg/mL (1:2 dilution, 12-points, n = 1, prepared in media, Cisbio, Bedford, MA) were dispensed. Compounds (100 nL, final concentration range from 41.9 nM to 100 uM) were transferred using an ATS Acoustic Liquid Dispenser (EDC Biosystems, Fremont, CA). After being mixed using an automated liquid handler (CyBio, Jena, Germany), samples were incubated (37 deg C, 5% CO2, under a humidified atmosphere) for 16 hours. PGE2 labeled conjugates were added to each well, first 5 uL of PGE2-d2, followed by 5 uL of anti-PGE2-cryptate, centrifuged (1,500 rpm, 15 sec) and incubated (RT, protected from light) for 5 hours. Time-resolved fluorescence intensity (320 nm excitation, 615 and 665 nm emission) was measured using an Envision plate reader (PerkinElmer). Data was expressed as the ratio of 665 nm/615 nm emissions. Concentration (pg/mL) of samples were calculated from a 4-parameter logistic calibration curves of the PGE2 standards.
row,Compound,Potency
1,Cc1cc(-c2nnc3n2CCCCC3)c(C)n1-c1cccnc1,4.43 µM (active)
2,COc1ccc(-n2c(C)cc(-c3nnc4n3CCCCC4)c2C)cc1,2.8 µM (active)
3,Cc1cc(-c2nnc3n2CCCCC3)c(C)n1-c1ccc(Cl)cc1,2.22 µM (active)
4,Cc1cc(-c2nnc3n2CCCCC3)c(C)n1-c1ccc(C(C)(C)C)cc1,2.22 µM (active)
